# WT yeast gro inh: growth inhibition of WT yeast, mitochondrial fusion screen; AID 1362; inhibition, % at 10 µM; mitochondrial fusion phenotypic screen, WT strain; actives 2.1% (n = 190,000); in the data active = inhibition above about 58%; tested in S. cerevisiae
# Lmaj promast: Leishmania major promastigote growth inhibition | actives 9% (n = 200,000) | Leishmania major promastigotes, resazurin fluorescence viability | AID 1063 | inhibition, % at 10 µM; in the data active = inhibition above about 50%;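 also: promastigotes grown with compound for 44 hours at 28 °C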
# Cl transport mod: modulators of human KCC2 chloride dependent transport | Q9H2X9 | KCC2 cells, thallium flux FluoZin-2 fluorescence | actives 2.2% (n = 190,000) | B-score of Tl+ flux slope (higher = more flux/activation; lower = inhibition) at 10 µM;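 active = thallium flux slope and its plate-corrected score both differing from the plate sample mean at a set confidence after two filtering rounds, in either direction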;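 also: slope of fluorescence scaled to starting intensity during 10 to 20 s after thallium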
# ROMK primary: modulators of human ROMK potassium channel; P48048; B-score at 10 µM; actives 2% (n = 130,000); Tet-inducible ROMK, thallium flux fluorescence; actives lie on both sides;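 active = signal ratio slope over the read window, or its plate-corrected B-score, at least 3 SD from the plate mean, either direction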;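 also: B-score of the F/F0 ratio slope over 7 to 12 s after thallium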
# Calpain2 inh: blocks pig calpain II enzyme activity; purified calpain II, fluorogenic peptide substrate, 30 min; inhibition, % at 16 µM; actives 0.37% (n = 220,000); AID 1236;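 active = inhibition above about 50%, limit read from the data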
# * marks the source's active call; other numbers are inactive results; i = inactive; · = not tested or not shown. Most compounds without a hit are left out; they make up all but 12% or so of the library.
SMILES,WT yeast gro inh,Lmaj promast,Cl transport mod,ROMK primary,Calpain2 inh
COc1ccc(C)cc1S(=O)(=O)N(CC(=O)Nc1cc([N+](=O)[O-])ccc1C)c1ccc(C)c(C)c1,12.7,98.6*,-0.195,·,-27.3
CC(=N)c1c(O)c2ccccc2oc1=O,·,·,0.472,0.00103,0.4
O=C(c1c[nH]c(C(=O)C(Cl)(Cl)Cl)c1)c1ccccc1Br,-1.5,29.8,-0.251,-0.266,-13.1
CCc1ccc(NC(=O)COC(=O)c2ccc(Cl)c(S(=O)(=O)N3CCCCCC3)c2)cc1,2.9,62.5*,-0.116,-0.293,21.1
CN(C)c1nn(C(=O)Nc2cccc(C(F)(F)F)c2)cc1-c1ccccc1,63.4*,4.3,-0.0541,·,-22.8
Cc1cc(C)cc(NS(=O)(=O)c2cnc(Cl)c(Cl)c2)c1,5.0,82.1*,-0.602,-1.13,12.2
O=C(COc1cccnc1[N+](=O)[O-])NC1CCS(=O)(=O)C1 (stereo not given),-12.6,-4.8,0.025,0.122,-5.1
NC(N)=N/N=C/c1ccc(OCc2ccc(Cl)cc2)cc1,81.9,100.6*,·,·,34.1
CN1CCN(CCCCOc2ccc(F)cc2)CC1,-1.9,-4.6,0.118,-0.244,-10.9
COC(=O)c1ccccc1NC(=O)Cn1c(=O)n(Cc2ccccc2)c(=O)c2c(C)c(C)sc21,17.5,89.1*,0.0284,·,-20.5
CC(/C=C/c1cccc([N+](=O)[O-])c1)=N/NC(=O)c1cccnc1,-8.5,95.8*,0.614,0.115,-2.2
O=C1CC(c2cccc(Br)c2)c2cc3c(cc2N1)CCC3 (stereo not given),87.2*,2.8,0.527,·,46.0
O=C(CSCC(=O)N1CCCc2ccccc21)Nc1nc(-c2ccccc2)cs1,53.0,34.5,2.2,-2.68,0.9
O=S(=O)(Cc1ccc(Cl)cc1)N1CCN(Cc2ccc3c(c2)OCO3)CC1,·,·,-0.179,·,-21.0
CCC(=O)N1c2ccc(S(=O)(=O)CCC(=O)Nc3nccs3)cc2CC1C (stereo not given),4.1,8.5,·,5.65*,8.2
O=C(Nc1nnc(-c2ccco2)s1)C1CCCCC1,18.5,-5.2,0.664,0.577,-1.1
CCOC(=O)c1ccc(NC(=O)COc2ccccc2CNC2CCCC2)cc1,6.7,100.4*,0.48,-2.4,-5.9
O=C(CCl)NN=C(c1ccccc1)c1ccccc1,-7.2,100.3*,-0.538,-0.566,16.6
COc1ccc(C(=O)/C=C/c2ccc(OC)c(O)c2)c(F)c1,-12.1,82.1*,-0.843,·,-6.8
FC(F)(F)c1ccc(/C=N/N2CCN(Cc3cccc4ccccc34)CC2)cc1,36.5,5.4,1.13,0.325,-2.0
O=C(CCc1nnc(CCC2CCCCC2)o1)NCCn1cccn1,6.2,-3.9,-0.425,0.821,-3.4
O=C(Nc1ccc(CN2CCOCC2)cc1)c1ccc(-c2cccc(Cl)c2)o1,54.0,99.4*,·,·,-49.3
CCOC(=O)c1c(C)oc2c1c(CN1CCN(C(=O)OCC)CC1)c(O)c1ccccc12,31.1,28.7,i,·,-3.5
Cc1cc(Br)ccc1SCC(=O)OCC(=O)NC1CCCC1,4.2,-4.8,0.841,0.898,30.3
CCOC(=O)c1c(C)nc2sc(C(N)=O)c(N)c2c1-c1ccccc1,-2.0,33.9,-0.74,2.75,20.4
SMILES,WT yeast gro inh,Lmaj promast,Cl transport mod,ROMK primary,Calpain2 inh
O=C(/C=C/c1ccc(Br)cc1)c1ccc(NC(=O)c2ccco2)cc1,28.6,88.3*,-0.17,·,-57.7
COc1ccc2nc(Nc3nc4cc5c(cc4s3)OCO5)sc2c1,17.4,55.3*,0.958,-0.197,-60.0
COc1ccc(OCC(=O)NNC(=O)c2nn(C)c(=O)c3ccccc23)cc1,-9.4,-2.4,0.636,0.336,-8.4
CCCCOc1ncnc2c1[nH]c1ccc(F)cc12,-6.2,24.4,0.119,·,-35.8
Cc1ccc(NC(=O)C2C3CCCC2C3c2ccccc2)c(C)c1 (stereo not given),15.7,83.8*,-0.794,·,12.7
CN(C)CCCN(Cc1cc2cc3c(cc2[nH]c1=O)OCO3)C(=S)Nc1ccccc1,17.4,-1.6,·,·,-38.2
CCOC(=O)N1CCC(NCCNC(=O)c2ccccc2Cl)CC1,-8.8,83.9*,0.039,·,-17.1
CC(=O)Oc1c(/C=C(\C#N)C(N)=O)[nH]c2ccccc12,32.8,95.8*,·,·,14.6
O=C(NC(=S)NC(c1ccccc1)c1ccncc1)c1ccccc1 (stereo not given),27.4,45.1,-2.33,·,31.8
CCCCCCn1ccc(=N)cc1,-0.6,2.1,·,·,10.2
CCc1ccc(NC(=O)C2CCCN2S(=O)(=O)c2ccc3c(c2)n(C)c(=O)c(=O)n3C)cc1 (stereo not given),·,·,-0.45,·,-8.7
CN1CCS/C1=C/C=C1\SC(=S)N(CC(=O)O)C1=O,-4.1,-5.0,i,·,38.3
O=C(Cc1ccccc1Cl)NCCCn1ccnc1,-7.6,61.8*,-0.585,·,49.2
CCC(c1nc2ccccc2c(=O)n1-c1nc2ccccc2s1)N1C(=O)c2ccccc2C1=O (stereo not given),20.8,13.7,0.376,0.12,-27.2
Cc1ccc(CNC(=O)c2sccc2-n2cccc2)cc1,5.4,2.2,6.92*,·,38.2
FC(F)c1nc2ccccc2[nH]1,-12.3,3.9,0.184,·,-24.6
COc1ccc2ccccc2c1CN1CCN(Cc2ccccc2)CC1,-1.4,56.0*,0.0338,·,-17.0
CC(/C=C/c1ccccc1)=N/NC(=O)c1cc([N+](=O)[O-])cc([N+](=O)[O-])c1,-15.0,82.9*,3.34,·,23.5
COC(=O)Cc1c(C(=O)OC)nnn1-c1ccc(OC(F)(F)F)cc1,14.3,-6.8,0.00183,-0.289,39.2
O=S(=O)(N/N=C/c1ccc(Cl)cc1)c1ccc(Cc2ncc(C(F)(F)F)cc2Cl)s1,42.4,-6.9,-0.645,0.221,-65.6
Cn1cc(C(=O)c2ccc(Cl)cc2Cl)cc1C(=O)O,92.4*,-6.1,-2.64,·,-2.4
c1ccc(-n2ncc3c(N4CCN(CCOc5cccc6ccccc56)CC4)ncnc32)cc1,21.3,98.9*,·,0.443,1.0
COc1ccc(NC(C)=O)cc1S(=O)(=O)Nc1ccc(C(=O)N2CCCC2)cc1,·,·,-0.251,1.32,14.1
O=C(NCCC1=CCCCC1)c1ccc(CN2CCOCC2)cc1,-1.4,81.2*,-0.349,·,-7.9
Cc1nn(C)c(C)c1S(=O)(=O)N(CC(=O)Nc1ccc2c(c1)OCO2)c1ccc(C(C)C)cc1,10.8,50.1*,-0.217,·,2.6
CCOC(=O)C1CCN(CC(=O)Nc2c(C(=O)OC)[nH]c3cccc(Cl)c23)CC1,12.1,-2.6,·,·,-19.3
CC1(c2ccc(Cl)cc2)NC(=S)N2C1NC(=S)N2c1ccccc1 (stereo not given),·,·,2.07,·,-11.7
COc1ccc(CN2CCNC(=O)C2CC(=O)N2CCCCO2)cc1OC (stereo not given),2.9,-1.5,0.506,0.148,0.8
Cc1noc(C)c1COc1ccc(C(=O)Nc2cccnc2)cc1,-2.8,-2.1,-0.439,0.131,-12.3
COc1ccccc1N1CCN(CC(O)c2ccc3cc[nH]c3c2)CC1 (stereo not given),11.4,89.2*,0.0503,·,-10.8

# Compound activity: PubChem BioAssay, several laboratories
